Test results taken from the supplement of paper PMC10849652.
The full data set covers some 8,800 targets. This sample favours those with a hit. About 0.5% of all pairs of compound and target were hits.

Legend:
Assay in all cases: log2 fold change, soluble protein after heating vs DMSO (PISA); higher = thermal stabilisation; K562 lysate, 10 uM; active = over 0.2 and 3.5 SD of the protein, either way, in both replicates (recomputed)
[1] = compound: Cc1cn(-c2cc(NC(=O)c3ccc(C)c(Nc4nccc(-c5cccnc5)n4)c3)cc(C(F)(F)F)c2)cn1 [nilotinib]
Outline: (§1)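 Values give the log-two fold change in thermal stability against solvent controls, from duplicates. Crude K562 extract at 1 mg/mL protein, made by dounce homogenisation in PBS pH 7.4 with 1 mM MgCl2, was treated with 10 μM compound for 30 min. After 3 min heating across 48°C-58°C, aliquots were pooled, adjusted to 0.5% NP-40 at 4°C and centrifuged at 21,000xg for 90 min. The supernatant was measured by TMTpro 16plex LC-MS/MS with channel sums equalised.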

[2] = compound: Cc1nc(Nc2n[nH]c3c2CN(C(=O)N[C@H](CN(C)C)c2ccccc2)C3(C)C)c2sccc2n1
Outline: as §1

[3] = compound: Cc1nc(Nc2ncc(C(=O)Nc3c(C)cccc3Cl)s2)cc(N2CCN(CCO)CC2)n1 [dasatinib]
Outline: as §1

[4] = compound: Cc1ncc(-c2ccnc(Nc3ccc(S(C)(=O)=O)cc3)n2)n1C(C)C
Outline: as §1

[5] = compound: Cn1cc(-c2ccc3c(c2)CCN3C(=O)Cc2cccc(C(F)(F)F)c2)c2c(N)ncnc21
Outline: as §1

[6] = compound: Cn1cc(CNCC2CCN(c3ncc(C(=O)NO)cn3)CC2)c2ccccc21 [quisinostat]
Outline: as §1

[7] = compound: Cn1cncc1[C@@](N)(c1ccc(Cl)cc1)c1ccc2c(c1)c(-c1cccc(Cl)c1)cc(=O)n2C [tipifarnib]
Outline: as §1

[8] = compound: NC(=O)Nc1cc(-c2cccc(F)c2)sc1C(=O)N[C@H]1CCCNC1
Outline: as §1

[9] = compound: NC(=O)c1cnc(N[C@@H]2CCCC[C@@H]2N)nc1Nc1cccc(-n2nccn2)c1
Outline: as §1

[10] = compound: NC1(c2ccc(-c3nc4ccn5c(=O)[nH]nc5c4cc3-c3ccccc3)cc2)CCC1
Outline: as §1

[11] = compound: NCC(=O)Nc1ccc(-n2nc(C(F)(F)F)cc2-c2ccc3c(ccc4ccccc43)c2)cc1
Outline: as §1

[12] = compound: O=C(CCCCCCC(=O)Nc1ccccc1)NO [vorinostat]
Outline: as §1

[13] = compound: O=C(O)c1ccc2c(c1)nc(Nc1cccc(Cl)c1)c1ccncc12 [silmitasertib]
Outline: as §1

[14] = compound: O=C1NC(=O)C(c2cnc3ccccn23)=C1c1cn2c3c(cc(F)cc13)CN(C(=O)N1CCCCC1)CC2
Outline: as §1

[15] = compound: c1cn2cc(-c3ccc4cn[nH]c4c3)nc(Nc3ccc(N4CCOCC4)cc3)c2n1 [entospletinib]
Outline: as §1

Measured: log2 fold change

MRPL10 isoform 2 (UniProt Q7Z7H8)
inactive: [1] 0.009 | [2] 0.016 | [3] -0.019 | [4] 0.025 | [5] 0.054 | [6] -0.22 | [7] -0.017 | [8] 0.015 | [9] 0.024 | [10] -0.011 | [11] 0.005 | [12] 0.035 | [13] -0.027 | [14] -0.027 | [15] -0.027

MAP2K5 (UniProt Q13163)
Chain of UniProt Q13163 (Q13163 whole entry, looked up): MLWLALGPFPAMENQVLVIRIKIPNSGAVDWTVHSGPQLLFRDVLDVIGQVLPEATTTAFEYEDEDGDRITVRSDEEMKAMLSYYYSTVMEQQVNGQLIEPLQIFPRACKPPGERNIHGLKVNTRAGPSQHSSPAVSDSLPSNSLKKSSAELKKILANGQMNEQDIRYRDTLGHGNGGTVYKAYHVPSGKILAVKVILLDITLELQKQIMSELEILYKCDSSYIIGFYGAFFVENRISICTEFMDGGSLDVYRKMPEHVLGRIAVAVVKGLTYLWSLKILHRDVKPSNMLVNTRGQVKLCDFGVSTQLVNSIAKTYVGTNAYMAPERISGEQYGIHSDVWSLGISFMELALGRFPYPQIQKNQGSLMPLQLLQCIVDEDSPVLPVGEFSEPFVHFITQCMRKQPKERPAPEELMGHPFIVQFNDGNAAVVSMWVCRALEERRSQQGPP
inactive: [1] 0.019 | [2] -0.086 | [3] -0.229 | [4] -0.143 | [5] 0.079 | [6] -0.152 | [7] -0.015 | [9] 0.035 | [10] -0.048 | [11] -0.111 | [12] -0.293 | [13] -0.123 | [14] 0.023 | [15] 0.065
active: [8] 0.925

MAP1S (UniProt Q66K74)
inactive: [1] 0.007 | [2] -0.022 | [3] -0.007 | [4] -0.009 | [5] 0.009 | [6] -0.006 | [7] 0.02 | [8] 0.026 | [9] 0 | [10] 0 | [11] 0.006 | [13] -0.004 | [14] -0.025 | [15] 0.01
active: [12] -0.242

KIF4A (UniProt O95239)
Chain of UniProt O95239 (O95239 whole entry, looked up): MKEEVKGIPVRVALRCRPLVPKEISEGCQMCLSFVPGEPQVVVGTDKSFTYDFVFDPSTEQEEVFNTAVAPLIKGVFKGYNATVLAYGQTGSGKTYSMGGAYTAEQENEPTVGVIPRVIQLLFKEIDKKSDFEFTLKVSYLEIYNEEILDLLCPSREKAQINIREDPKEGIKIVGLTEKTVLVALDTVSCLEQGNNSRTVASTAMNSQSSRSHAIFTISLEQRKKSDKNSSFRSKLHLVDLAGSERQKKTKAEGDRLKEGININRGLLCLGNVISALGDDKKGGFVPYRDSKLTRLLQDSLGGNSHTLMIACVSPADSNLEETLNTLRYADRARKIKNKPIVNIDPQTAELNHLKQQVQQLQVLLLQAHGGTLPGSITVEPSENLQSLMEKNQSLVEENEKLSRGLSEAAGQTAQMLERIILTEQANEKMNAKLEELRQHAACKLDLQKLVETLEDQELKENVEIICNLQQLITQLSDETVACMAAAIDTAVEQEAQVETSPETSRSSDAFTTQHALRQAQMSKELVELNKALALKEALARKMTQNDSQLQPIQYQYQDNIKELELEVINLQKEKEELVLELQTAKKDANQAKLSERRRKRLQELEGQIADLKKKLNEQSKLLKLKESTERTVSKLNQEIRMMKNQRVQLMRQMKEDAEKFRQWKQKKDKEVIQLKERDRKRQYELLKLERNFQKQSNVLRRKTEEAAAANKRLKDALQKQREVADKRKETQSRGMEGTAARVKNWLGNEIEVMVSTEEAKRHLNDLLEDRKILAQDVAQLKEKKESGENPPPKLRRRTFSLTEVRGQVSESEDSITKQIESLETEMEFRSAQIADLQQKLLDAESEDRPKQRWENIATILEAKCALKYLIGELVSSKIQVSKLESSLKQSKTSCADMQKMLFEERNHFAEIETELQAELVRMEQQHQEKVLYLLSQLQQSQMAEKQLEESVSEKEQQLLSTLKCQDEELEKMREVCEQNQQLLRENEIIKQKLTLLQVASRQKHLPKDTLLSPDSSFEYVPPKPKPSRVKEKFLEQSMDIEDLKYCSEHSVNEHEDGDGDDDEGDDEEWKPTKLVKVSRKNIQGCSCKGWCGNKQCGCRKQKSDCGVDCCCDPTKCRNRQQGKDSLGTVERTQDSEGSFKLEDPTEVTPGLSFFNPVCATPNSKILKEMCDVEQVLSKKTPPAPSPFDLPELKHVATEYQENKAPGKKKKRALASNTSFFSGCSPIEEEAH
active: [12] -0.445
inactive: [1] -0.02 | [2] 0.029 | [3] -0.011 | [4] 0.014 | [5] 0.037 | [6] -0.104 | [7] 0.017 | [8] 0.042 | [9] -0.014 | [10] 0.014 | [11] -0.017 | [13] 0.017 | [14] 0.013 | [15] 0.001

MRPL28 (UniProt Q13084)
inactive: [1] 0.03 | [2] -0.111 | [3] -0.013 | [4] -0.037 | [5] 0.051 | [6] -0.031 | [7] 0.149 | [8] 0.057 | [9] 0.015 | [10] -0.058 | [11] 0.002 | [12] -0.037 | [13] 0.022 | [14] 0.044 | [15] 0.129

LAS1L (UniProt Q9Y4W2)
Chain of UniProt Q9Y4W2 (Q9Y4W2 whole entry, looked up): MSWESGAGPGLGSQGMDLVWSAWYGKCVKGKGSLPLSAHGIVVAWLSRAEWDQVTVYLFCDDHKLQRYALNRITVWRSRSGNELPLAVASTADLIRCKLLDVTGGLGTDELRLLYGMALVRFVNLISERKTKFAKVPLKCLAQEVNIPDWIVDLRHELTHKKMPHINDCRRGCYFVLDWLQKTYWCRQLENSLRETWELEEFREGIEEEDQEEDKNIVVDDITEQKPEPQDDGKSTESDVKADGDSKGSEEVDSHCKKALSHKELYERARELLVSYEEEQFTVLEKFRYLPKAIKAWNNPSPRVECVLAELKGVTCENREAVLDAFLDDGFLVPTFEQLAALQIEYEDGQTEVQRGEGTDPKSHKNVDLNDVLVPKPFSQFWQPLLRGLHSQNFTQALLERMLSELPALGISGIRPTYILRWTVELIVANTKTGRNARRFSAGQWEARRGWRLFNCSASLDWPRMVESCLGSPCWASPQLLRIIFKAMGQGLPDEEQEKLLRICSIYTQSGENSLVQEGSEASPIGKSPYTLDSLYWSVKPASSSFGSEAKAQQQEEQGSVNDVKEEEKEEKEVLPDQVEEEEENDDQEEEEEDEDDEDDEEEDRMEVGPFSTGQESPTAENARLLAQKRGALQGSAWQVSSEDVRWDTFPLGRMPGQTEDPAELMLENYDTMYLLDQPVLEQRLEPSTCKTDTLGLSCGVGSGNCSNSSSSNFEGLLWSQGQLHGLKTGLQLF
inactive: [1] -0.019 | [2] 0.008 | [3] 0.025 | [4] 0.029 | [5] -0.019 | [6] -0.083 | [7] -0.013 | [8] 0.033 | [9] 0.044 | [10] -0.024 | [11] -0.008 | [13] 0.01 | [14] -0.018 | [15] -0.075
active: [12] -0.397

LYSMD3 (UniProt Q7Z3D4)
Chain of UniProt Q7Z3D4 (Q7Z3D4 whole entry, looked up): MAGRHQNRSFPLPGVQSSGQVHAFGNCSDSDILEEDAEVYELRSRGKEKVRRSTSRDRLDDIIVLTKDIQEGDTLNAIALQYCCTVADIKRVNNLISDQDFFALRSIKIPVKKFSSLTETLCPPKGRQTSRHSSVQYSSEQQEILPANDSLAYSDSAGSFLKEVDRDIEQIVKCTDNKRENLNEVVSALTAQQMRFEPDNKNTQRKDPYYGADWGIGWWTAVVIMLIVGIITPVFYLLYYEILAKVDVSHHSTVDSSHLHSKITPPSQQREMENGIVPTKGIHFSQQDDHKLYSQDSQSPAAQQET
active: [7] 0.352
inactive: [1] -0.096 | [2] -0.293 | [3] -0.083 | [4] 0.171 | [5] -0.068 | [6] -0.037 | [8] -0.022 | [9] 0.057 | [10] 0.023 | [11] 0.01 | [12] 0.095 | [13] -0.022 | [14] -0.029 | [15] 0.028

LSS (UniProt P48449)
inactive: [1] 0.042 | [2] 0.001 | [3] 0.016 | [4] -0.025 | [5] 0.047 | [6] -0.022 | [7] -0.065 | [8] 0.003 | [9] 0.083 | [10] 0.092 | [11] -0.042 | [12] 0.049 | [13] -0.039 | [14] -0.014 | [15] -0.043

MAP4 (UniProt P27816)
Chain of UniProt P27816 (P27816 whole entry, looked up): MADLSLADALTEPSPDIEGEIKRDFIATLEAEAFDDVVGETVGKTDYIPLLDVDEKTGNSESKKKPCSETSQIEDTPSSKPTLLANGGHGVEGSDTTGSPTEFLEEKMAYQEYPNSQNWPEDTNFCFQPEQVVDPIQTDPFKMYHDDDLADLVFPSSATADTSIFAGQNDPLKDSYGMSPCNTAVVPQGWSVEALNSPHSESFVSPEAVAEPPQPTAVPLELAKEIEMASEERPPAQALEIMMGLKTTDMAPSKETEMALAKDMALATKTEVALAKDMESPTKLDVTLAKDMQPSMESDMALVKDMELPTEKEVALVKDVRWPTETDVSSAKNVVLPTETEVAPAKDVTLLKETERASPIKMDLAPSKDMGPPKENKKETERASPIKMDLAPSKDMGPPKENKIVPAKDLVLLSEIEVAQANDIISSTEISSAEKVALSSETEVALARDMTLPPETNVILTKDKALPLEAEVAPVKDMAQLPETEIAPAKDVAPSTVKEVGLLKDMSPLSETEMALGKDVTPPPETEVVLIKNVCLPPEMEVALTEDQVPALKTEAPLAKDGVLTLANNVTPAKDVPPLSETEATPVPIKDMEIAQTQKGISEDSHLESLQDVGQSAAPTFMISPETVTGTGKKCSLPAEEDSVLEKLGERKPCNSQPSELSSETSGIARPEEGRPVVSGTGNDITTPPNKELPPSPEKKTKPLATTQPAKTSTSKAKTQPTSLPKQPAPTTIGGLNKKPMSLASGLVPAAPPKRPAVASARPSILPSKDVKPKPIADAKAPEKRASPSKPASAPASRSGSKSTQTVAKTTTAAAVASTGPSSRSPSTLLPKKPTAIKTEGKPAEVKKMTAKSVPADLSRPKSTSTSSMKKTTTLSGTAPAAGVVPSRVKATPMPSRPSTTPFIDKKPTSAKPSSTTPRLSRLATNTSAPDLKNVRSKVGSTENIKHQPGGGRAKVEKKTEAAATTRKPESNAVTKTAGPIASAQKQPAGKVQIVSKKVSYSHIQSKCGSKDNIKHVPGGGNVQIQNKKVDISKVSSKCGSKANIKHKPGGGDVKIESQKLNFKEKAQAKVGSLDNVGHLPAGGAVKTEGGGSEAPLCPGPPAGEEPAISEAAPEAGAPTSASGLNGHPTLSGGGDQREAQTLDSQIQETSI
inactive: [1] -0.002 | [2] -0.001 | [3] 0.013 | [4] 0.016 | [5] -0.036 | [6] -0.001 | [7] 0.012 | [8] -0.034 | [9] -0.011 | [10] -0.003 | [11] 0.017 | [12] 0.092 | [13] -0.023 | [14] 0.016 | [15] 0.005

MPI (UniProt P34949)
Chain of UniProt P34949 (P34949 whole entry, looked up): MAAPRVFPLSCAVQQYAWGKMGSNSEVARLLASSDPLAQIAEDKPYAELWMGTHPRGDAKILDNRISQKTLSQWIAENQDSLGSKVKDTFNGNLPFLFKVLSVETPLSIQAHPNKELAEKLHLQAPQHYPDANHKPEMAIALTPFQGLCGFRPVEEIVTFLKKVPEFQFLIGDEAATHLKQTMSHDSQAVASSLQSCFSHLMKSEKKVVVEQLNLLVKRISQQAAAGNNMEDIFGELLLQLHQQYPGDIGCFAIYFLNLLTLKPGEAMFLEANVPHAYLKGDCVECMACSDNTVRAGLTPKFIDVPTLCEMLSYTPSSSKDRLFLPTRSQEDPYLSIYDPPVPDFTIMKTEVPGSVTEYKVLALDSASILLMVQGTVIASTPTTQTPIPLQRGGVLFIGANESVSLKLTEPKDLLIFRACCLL
inactive: [1] 0.002 | [2] -0.02 | [3] -0.035 | [4] 0.019 | [5] -0.022 | [6] -0.025 | [7] 0.009 | [8] 0.029 | [9] 0.016 | [10] -0.026 | [11] 0.013 | [12] 0.049 | [13] -0.047 | [14] -0.007 | [15] -0.017

MAT2B (UniProt Q9NZL9)
Chain of UniProt Q9NZL9 (Q9NZL9 whole entry, looked up): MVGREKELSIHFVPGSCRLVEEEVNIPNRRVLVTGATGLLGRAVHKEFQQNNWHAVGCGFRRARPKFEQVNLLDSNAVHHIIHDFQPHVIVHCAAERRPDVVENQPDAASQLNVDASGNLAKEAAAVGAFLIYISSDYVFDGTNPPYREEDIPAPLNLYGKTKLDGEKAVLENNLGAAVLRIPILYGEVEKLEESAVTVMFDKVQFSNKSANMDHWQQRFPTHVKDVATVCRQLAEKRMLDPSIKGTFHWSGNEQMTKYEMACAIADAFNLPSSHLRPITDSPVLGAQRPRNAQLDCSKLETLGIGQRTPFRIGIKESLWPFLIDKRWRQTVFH
inactive: [1] 0.002 | [2] -0.014 | [3] -0.023 | [4] -0.024 | [5] -0.007 | [6] 0.021 | [7] 0.02 | [8] -0.005 | [9] 0.04 | [10] 0.009 | [11] 0.019 | [12] 0.103 | [13] 0.005 | [14] 0.021 | [15] 0.024
